Source: PubChem (Paczesny and Yang Labs, IUPUI and University of Michigan)
ST2 inh = inhibitors of human ST2 (IL1RL1) binding to IL-33, primary screen, biochemical, AlphaLISA | AlphaLISA ST2-Fc/biotin-IL-33 interaction, 1 h | inhibition, % for hits at 17 µM | 2.3% of 78,000 active | AID 1259354, 2018; in the data active = inhibition above about 30%
Target sequence (Q01638 whole entry, looked up): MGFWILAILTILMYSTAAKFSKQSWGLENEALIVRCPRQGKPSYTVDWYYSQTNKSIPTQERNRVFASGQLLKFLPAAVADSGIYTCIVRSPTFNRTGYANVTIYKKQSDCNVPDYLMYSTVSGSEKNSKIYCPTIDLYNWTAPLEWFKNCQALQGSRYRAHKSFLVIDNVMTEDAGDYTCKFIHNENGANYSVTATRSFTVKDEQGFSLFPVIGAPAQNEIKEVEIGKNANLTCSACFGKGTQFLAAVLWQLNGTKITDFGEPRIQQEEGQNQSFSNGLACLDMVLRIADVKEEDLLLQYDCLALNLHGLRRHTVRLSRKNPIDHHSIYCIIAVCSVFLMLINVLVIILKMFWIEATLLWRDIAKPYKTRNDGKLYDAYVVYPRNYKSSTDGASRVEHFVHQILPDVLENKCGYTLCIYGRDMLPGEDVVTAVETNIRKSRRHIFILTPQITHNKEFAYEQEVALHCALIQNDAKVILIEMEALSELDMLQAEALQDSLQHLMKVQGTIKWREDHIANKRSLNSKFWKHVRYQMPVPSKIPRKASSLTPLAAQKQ
* marks the source's active call; other numbers are inactive results; i = inactive; ! = repeats disagree. This is one part of a sample in which hits are shown more often than they occur.

SMILES	ST2 inh
Cc1ccc(/C=C2\C(=O)Nc3ccc(Br)cc32)o1	30%*
O=C(Cn1cnc2c(cnn2-c2ccc(Cl)cc2)c1=O)Nc1ccc(Cl)cc1	i
Cc1cc2nc(COc3ccc(Cl)cc3NC(=O)C(C)C)cc(=O)n2o1	i
COc1cc(NC(=O)c2ccc([N+](=O)[O-])cc2)c(OC)cc1NC(C)=O	i
CC(=O)Nc1ccc(S(=O)(=O)N[C@H]2CO[C@H]3[C@@H]2OC[C@H]3OC(=O)Nc2cccc(C(C)=O)c2)cc1	i
CC1CC2c3cccc(C(=O)O)c3C(=O)N2c2ccc(F)cc21 (centres undefined)	32%*
COc1cc2c(C(=O)Nc3cc(OC)c(OC)c(OC)c3)cn(CC(C)C)c(=O)c2cc1OC	i
CC(C)CN1C(=O)c2ccc(S(=O)(=O)c3ccc4c(c3)C(=O)N(CC(C)C)C4=O)cc2C1=O	i
On1c(-c2ccccc2)nc2c1CCc1nonc1-2	i
Cc1c(C)n(CC(O)CNc2ccc(Br)cc2)c2ccccc12 (centres undefined)	31%*
O=c1n(CCCn2cccc2)nc(C2CCNCC2)n1-c1ccccc1	30%*
Cc1ccc(S(=O)(=O)Nc2ccccn2)cc1C	i
O=c1ccn(-c2ccccc2)[nH]1	i
CC(C)(C)c1nnc([C@H]2CCN(Cc3ncc[nH]3)C2)o1	i
NC(=O)c1ccccc1NC(=O)c1cccc(I)c1	i
O=C(CN1CCN(Cc2ccccc2F)C1=O)NCCCN1CCOCC1	i
O=[N+]([O-])c1cccc(C=Nc2ccc(-c3nc4ncccc4o3)cc2)c1O	i
O=C(O)c1ccc(CN2CC[C@H](c3nc4ccccc4s3)C2)cc1	i
CCOc1ccc(Nc2nc(C)c([N+](=O)[O-])c(Nc3ccccc3)n2)cc1	i
COc1ccc(Nc2c(-c3ccccn3)nc3ccc(Br)cn23)cc1	i
NS(=O)(=O)c1ccc(CCNC2CC(=O)N(c3cccc(Cl)c3)C2=O)cc1 (centres undefined)	i
CC(=O)Nc1ccc(NC(=O)Nc2ccccc2)cc1	i
CCC(=O)N1CCc2cc(Br)cc(S(=O)(=O)N3CC=C(c4ccccc4)CC3)c21	i
Cc1ccc(C2c3nc[nH]c3CCN2Cc2cc(C)ccc2O)cc1 (centres undefined)	i
O=C(Nc1ccc(-c2nc3ncccc3o2)cc1)c1cccnc1	i
SMILES	ST2 inh
COc1ccc2nc(SC(=O)c3ccccc3)nc(C)c2c1	43%*
Cc1nc(CN(C)C(=O)c2cccc(NCc3ccccn3)c2C)cs1	i
CNC(=O)c1cccc(-c2cc(NCc3cccnc3)nc3[nH]ccc23)c1	i
CCOC(=O)N1CCN(C(=O)c2ccc(N3CCC(NCCc4ccncc4)CC3)cc2)CC1	i
CCn1ncc(Cl)c1C(=O)N(Cc1ccsc1)CC1CCCO1 (centres undefined)	i
O=C(Nc1ccccc1C(=O)O)c1ccccc1	33%*
Cc1ccccc1Cn1c(C)n[nH]c1=O	i
CCOc1ccccc1NS(=O)(=O)c1cc(C)ccc1OC	i
NS(=O)(=O)c1ccc(Cl)c(C(=O)Nc2cccc([N+](=O)[O-])c2)c1	i
COCCN(Cc1ccc2c(c1)CCO2)CC1CCCN(C2Cc3ccccc3C2)C1 (centres undefined)	i
COc1ccccc1NC(=O)C(Cc1ccccc1)N1C(=O)c2ccccc2C1=O (centres undefined)	i
CN1CCN(c2nc3c(c(=O)n(C)c(=O)n3C)n2Cc2ccccc2Br)CC1	i
Cc1ccc(N=Cc2ccc(N(C)C)c([N+](=O)[O-])c2)cc1	i
COc1ccc(C(=O)N2CCCCCC2)cc1OC	i
COc1cc(OC)c(OC)cc1CN1CCN(c2ccc(F)cc2)CC1	i
CC1=CC(=O)C(C(C)C)=C/C1=N\Oc1c([N+](=O)[O-])cc(Cl)cc1[N+](=O)[O-]	62%*
Cc1ccc2[nH]c(C(=O)O)c(CN3CCN(c4nc(C)cnc4C)CC3)c2c1	i
COc1ccc(-c2noc([C@@H]3Cc4nc[nH]c4CN3C(=O)Nc3ccc(Cl)cc3)n2)cc1	i
CC1=C[C@@H](CNC(=O)c2ccccc2)[C@H](C(C)C)C[C@H]1CC(=O)O	i
O=C1Nc2ccccc2C(O)(C(=O)NCCN2CCOCC2)N1c1ccc(Cl)cc1 (centres undefined)	i
CC(=O)N(CN1C(=O)c2ccccc2C1=O)c1ccccc1Cl	i
CCOc1ccc(N=c2scc(-c3ccc(F)cc3)n2CCCO)cc1	40%*
Cc1cnn(CCC(=O)N2CCC(=O)N(CC3CC3)C(C(C)C)C2)c1 (centres undefined)	i
OCCn1c(-c2ccc(I)cc2)csc1=Nc1ccccc1	42%*
CC1=NN(c2ccccc2)C(=O)/C1=C\c1ccc(N(C)C)c(Br)c1	39%*
SMILES	ST2 inh
CCCS(=O)(=O)c1c(S(=O)(=O)CCC)c2c(C)cccn2c1C(=O)c1ccccc1	i
O=C(Nc1ccccc1)/C(=C/c1ccc2c(c1)OCO2)NC(=O)c1ccccc1Cl	i
O=C(CCS(=O)(=O)c1cccc2cccnc12)Nc1ccc(F)cc1	i
Cc1ccc(OCC(O)CNC(C)(C)C)cc1C (centres undefined)	i
Cc1cc2ncn(CC(O)COc3cccc(Cl)c3)c2cc1C (centres undefined)	i
Clc1ccc(-c2ncnn2-c2ccccc2)c(Cl)c1	i
O=C(CNC(=O)c1cccs1)NC1CCCC1	i
CC(C)c1ccc(NC2CCCN(C(=O)c3ccc(C#CC(C)(C)O)o3)C2)cc1 (centres undefined)	i
CCOC(=O)C1CCCN(C(=O)c2cn(CC)c(=O)c3cc(OC)c(OC)cc23)C1 (centres undefined)	i
COc1ccc(-n2c(N)c(C#N)c3nc4ccccc4nc32)c(OC)c1	32%*
Cc1ccc(NC2SC(=O)N(c3ccccc3)C2=O)cc1 (centres undefined)	i
COc1cc(C)c(C(C)C)cc1S(=O)(=O)n1cnc2ccccc21	i
CN(C)CCN1C(=O)C2CC=C(Cl)CC2C1=O (centres undefined)	i
COc1ccc(C(=O)O/N=C(/N)Cc2ccc(Cl)cc2)cc1	i
O=C1Nc2ccc(Br)cc2/C1=C/c1cccc(F)c1	30%*
Cc1cccc(-c2noc([C@@H]3C[C@@H](O)CN3Cc3cccs3)n2)c1	i
O=C(Nc1ccc2c(c1)OCO2)C1CCN(C(=O)c2ccc(F)cc2)CC1	i
O=C(CN1C(=O)/C(=C\c2ccc(Cl)cc2)Sc2ccccc21)NCCN1CCOCC1	30%*
Cc1ccc(CSc2nc(-c3cccs3)nc3c2c(=O)n(C)c(=O)n3C)cc1	i
CCN1CCN(C(=O)CCC(=O)Nc2ccc3nc(N4CCN(C)CC4)cc(C)c3c2)CC1	i
CC(CCO)Nc1nc2c(c(=O)n(C)c(=O)n2C)n1Cc1cccc2ccccc12 (centres undefined)	i
COc1cc(/C=c2\sc3n(c2=O)CN(c2ccc(C)cc2)CN=3)c([N+](=O)[O-])cc1OC	38%*
CCOc1ccc(-c2csc(/C(C#N)=C/c3ccc(N(C)C)cc3)n2)cc1	65%*
